An excerpt weighted towards active compounds, which were near 1.2% of everything screened.
BRCA1 expr act – activators of BRCA1 expression; 380,000 tested, 1.1% active; Potency, µM (series often up to 46.1 µM), for inactives: at the top dose activation, usual class: activators; MCF7-BRCA1-FFLuc reporter, luminescence, 48 h; response scale: scaled: vehicle 0%, 10 µM genistein 100%; AID 624202; note: nearly all actives have a fitted effect of over 80% in size
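Reporter cells (MCF7, BRCA1 promoter-firefly luciferase) received library compounds across a concentration series for 48 h. End-point luminescence was measured and concentration-effect curves derived after normalization.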
Apoferritin bind – candidate novel general anesthetic via apoferritin binding; apoferritin/1-aminoanthracene competitive binding, fluorescence; Potency, µM (doses to about 77.5 µM), for the others: at the top dose activity change, negative = displacement, actives largely listed as inhibitors; P02791; 350,000 tested, 0.074% active; note: % is set by controls: 0 for no effect and ±100 for the full control effect; nearly all actives have a fitted effect of over 20% in size
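Horse-spleen apoferritin (10 uM) was mixed with 50% saturated 1-aminoanthracene in PBS, exposed to compounds for 10 min at room temperature, and read for fluorescence (ex 380 nm, em 535 nm). Competitive displacement was fitted with a four-parameter Hill equation.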
GoLoco inh red – RGS12 GoLoco-Gai1 interaction inhibition | P63096 | 230,000 tested, 0.44% active | Potency, µM (doses to about 61.6 µM), for the others: top-dose activity, negative = inhibition, actives largely listed as inhibitors | Gai1:RGS12 GoLoco peptide FP, rhodamine, 10 min; active = well fitted inhibition curve with a large enough effect, not every such curve was filed as active; inactive = no such curve, though single readings can be large or run the other way; note: % is set by controls: 0 for no effect and ±100 for the full control effect; nearly all actives have a fitted effect of over 30% in size
Target sequence (P63096 whole entry, looked up): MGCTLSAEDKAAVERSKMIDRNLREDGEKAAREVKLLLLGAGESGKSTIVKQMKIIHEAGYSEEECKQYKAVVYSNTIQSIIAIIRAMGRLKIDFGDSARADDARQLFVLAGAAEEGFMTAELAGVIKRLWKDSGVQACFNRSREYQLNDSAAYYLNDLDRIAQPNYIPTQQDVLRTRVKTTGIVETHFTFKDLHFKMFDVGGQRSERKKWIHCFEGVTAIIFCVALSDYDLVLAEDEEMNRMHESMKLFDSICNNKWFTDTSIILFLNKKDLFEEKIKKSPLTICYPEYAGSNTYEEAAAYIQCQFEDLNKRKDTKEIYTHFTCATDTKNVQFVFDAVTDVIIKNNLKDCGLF
ERG Ets-DNA blk – ERG Ets/DNA interaction inhibition; fluorescence polarization, His-ERG Ets domain / labelled DNA; Potency, µM (top dose mostly 76.9 µM), without a hit: top-dose FP activity, negative = inhibition, hits mostly inhibitors; 370,000 tested, 0.028% active; active = well fitted inhibition curve with a large enough effect in the polarisation, with a control signal flat; inconclusive = small, poorly fitted or top-dose-only effect, or effect the other way, or a change in a side signal; inactive = no such curve, though single readings can be large or run the other way; the % refers to the polarisation;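 note: polarization taken with two DNA probes labelled with fluorescein and Texas red; % of control where 0% means no effect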
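His-tagged ERG Ets domain (1 uM in the protein solution; 300mM KCl, 50mM Tris-HCl, 1mM EDTA, 1mM DTT, pH 7.5) received compound, then a probe mix of 5 nM fluorescein-DNA and 100nM Texas-615-DNA. Fluorescence polarization was read for both dyes.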
Starred values were filed as active, the others as inactive; [ ] = dose if it differs, or a comment. Unless noted, calls come from the whole dose curve; as a rule, active = well fitted curve in the direction sought with a large enough effect; inconclusive = small, poorly fitted or top-dose-only effect, or another doubt; inactive = no such curve, though single readings can be large; an effect the other way counts as inactive or inconclusive. Potency is the fitted concentration of half-maximal effect.

What do the screens show for `COC(=O)c1cn(CC(=O)N2C(C)CCCC2C)c2ccccc12` (stereo not given)?
BRCA1 expr act: -18%; Apoferritin bind: -16%; GoLoco inh red: -7%; ERG Ets-DNA blk: 1%

Results for O=c1c2ccccc2nnn1COc1cccc2ccccc12 ?
BRCA1 expr act: 8.9µM*; Apoferritin bind: inconclusive; GoLoco inh red: 19%; ERG Ets-DNA blk: 7%

How did O=C(NCCC1=CCCCC1)c1cnc2n(c1=O)CCS2 do in these assays?
BRCA1 expr act: 8.9µM*; Apoferritin bind: -5%; GoLoco inh red: 2%; ERG Ets-DNA blk: -4%

Results for Cc1c(/C=C/C(=O)c2ccc(C(C)C)cc2)cnn1C ?
BRCA1 expr act: 11µM*; Apoferritin bind: -23%; GoLoco inh red: 2%; ERG Ets-DNA blk: 11%

Results for O=C(/C=C/c1ccccc1Cl)N1CCOCC1 ?
BRCA1 expr act: 32%; Apoferritin bind: 6%; ERG Ets-DNA blk: -14%

Results for CC(=O)N1N=C(c2ccc(C)o2)CC1c1ccc(Br)cc1 (stereo not given) ?
BRCA1 expr act: 10µM*; Apoferritin bind: -12%; GoLoco inh red: 12%; ERG Ets-DNA blk: -12%

What do the screens show for `Cn1c(-c2cccs2)nc2ccccc21`?
BRCA1 expr act: 7.9µM*; Apoferritin bind: -22%; GoLoco inh red: -16%; ERG Ets-DNA blk: -12%

What do the screens show for `CC(=O)c1cccc(NC(=O)C2CCCN(c3nnc(-n4cccc4)s3)C2)c1` (stereo not given)?
BRCA1 expr act: -4%; Apoferritin bind: inconclusive; ERG Ets-DNA blk: -9%

Results for Nc1c(-c2ccc3c(c2)OCCO3)oc2ccccc2c1=O ?
BRCA1 expr act: 2.5µM*; Apoferritin bind: -4%; ERG Ets-DNA blk: 17%

How did Fc1cccc(Cn2ccc(-c3ccc4c(c3)OCO4)n2)c1 do in these assays?
BRCA1 expr act: 10µM*; Apoferritin bind: -12%; GoLoco inh red: -1%; ERG Ets-DNA blk: 4%

How did COc1c2ccoc2nc2c(OC)cccc12 do in these assays?
BRCA1 expr act: 25µM*; Apoferritin bind: -10%; GoLoco inh red: 29%

What do the screens show for `CN(C)c1ccc(/C=C/c2ccnc3ccccc23)cc1Br`?
BRCA1 expr act: 0%

How did CC(=O)OCCCN(C)CC/C=C1/c2ccccc2CSc2ccccc21 do in these assays?
BRCA1 expr act: -44%; ERG Ets-DNA blk: 2%

Results for Fc1ccccc1-c1nc2ccccc2[nH]1 ?
BRCA1 expr act: 4µM*; Apoferritin bind: -21%; GoLoco inh red: 16%; ERG Ets-DNA blk: 0%

Results for CC(CC(=O)c1cccs1)CC(=O)c1cccs1 ?
BRCA1 expr act: 13µM*; Apoferritin bind: -11%; GoLoco inh red: -10%

Results for COc1ccc(-c2cc3ccc(O)cc3oc2=O)cc1 ?
BRCA1 expr act: inconclusive; Apoferritin bind: inactive; ERG Ets-DNA blk: 1%

How did Nc1nc(SCc2ccccc2[N+](=O)[O-])c2[nH]cnc2n1 do in these assays?
GoLoco inh red: -1%[14.2 µM]

How did O=C(Cl)COCc1ccccc1 do in these assays?
Apoferritin bind: -12%

Results for COc1cccc(NC(=O)Nc2cc(C)on2)c1 ?
BRCA1 expr act: 54%; Apoferritin bind: -2%; ERG Ets-DNA blk: -5%

How did c1ncc(-c2ccoc2)c(NC2CC2)n1 do in these assays?
GoLoco inh red: -16%

Results for O=C(Nc1ccc2c(c1)OCCO2)c1ccc(Cl)c(Cl)c1 ?
BRCA1 expr act: 13µM*; Apoferritin bind: -10%; ERG Ets-DNA blk: 5%

What do the screens show for `Nc1cc([N+](=O)[O-])cc(N)c1N`?
BRCA1 expr act: 22%

How did O=C(C[n+]1cc(Br)cc(Br)c1)c1ccc2c(c1)CCCC2 do in these assays?
BRCA1 expr act: 0%

What do the screens show for `CCCOc1ccc(C(=O)Nc2ccccc2[N+](=O)[O-])cc1`?
BRCA1 expr act: 3.2µM*; ERG Ets-DNA blk: -7%

How did O=C(Nc1cccc([N+](=O)[O-])c1)NC1CCCCCCC1 do in these assays?
BRCA1 expr act: 6.3µM*; Apoferritin bind: inconclusive; ERG Ets-DNA blk: -1%

Assay outcomes as filed in PubChem.
